In all, about 48,000 compounds went through this assay and about 13,000 (27%) showed an effect of 50% or more. This is one part of the list.
These compounds were tested on Wolbachia pipientis (assay: Anti-Wolbachia Cell-Based Screen). Details: 5 µM.
Format: functional
Design: scale not given: in the data most compounds retested in dose-response had high values

Structure (SMILES) | Percent Effect [%]
CC(C)n1nc(CNc2ncccn2)c2c1CN(S(C)(=O)=O)CC2 | 3.209
CCN1CCN(c2ccc(C(=O)NC(C)C(=O)N(C)C)cc2)CC1 (configuration not stated) | 1.595
O=C(NC1CC1)N1CC[C@H](OCC2CC2)[C@@H]1Cc1cccnc1.O=C(O)C(F)(F)F | -2.258
CCc1ccc(C(=O)NCc2ccnc(C)n2)cc1 | 0.2592
Cc1cc(-c2nn(C)c(Cl)c2CN2CCOC(C(=O)O)C2)no1 (configuration not stated) | -7.215
CCCOc1ccc(NC(=O)NCCC(=O)N(C)C)cc1Cl | -12.35
CCCC(=O)N1CCC(c2nn(C)c(=O)n2-c2ccccc2)CC1 | 0.6972
CN1CCOCC12CCN(c1nncs1)CC2.O=C(O)C(F)(F)F.O=C(O)C(F)(F)F | 6.857
CCn1nc(C)c2ccn(CC(=O)NCCN3CCCCC3)c(=O)c21 | 109.9
NC(=O)Cn1ccnc1C1CCCN(CCSc2ccccc2)C1 (configuration not stated) | 0.1316
Cn1ccnc1-c1ccc(NC[C@H]2CCc3ccccc3O2)nn1 | 2.045
CN(Cc1csc(-c2cccs2)n1)C(=O)CCn1ccccc1=O | -2.021
O=C(Cn1ccnc1)N1CCC(n2cc(-c3cccc(Cl)c3)nn2)CC1 | 2.937
Cc1cnn(CCCN2C(=O)CCc3ccccc32)c1 | 16.17
O=C(Cc1c[nH]c(=O)[nH]c1=O)N1CCCCC1CCc1cccc(O)c1 (configuration not stated) | 2.49
CS(=O)(=O)c1nccn1Cc1ccc(C(N)=O)cc1 | -9.833
O=C(NCc1nc(NC2CCCC2)c2cc(Cl)ccc2n1)c1cscn1 | 4.35
CCC[C@H]1CN(Cc2ccc(N(C)C)nc2)C[C@@H]1NC(=O)CCOC | -4.276
O=C(CCNS(=O)(=O)c1cccnc1)N1CCCCC1 | -5.593
Cc1cnn(C2(C(=O)O)CCN(c3ccnc4cc(Cl)ccc34)CC2)c1 | -21.78
CCC(=O)Nc1cccc(OCC(=O)N2C[C@H]3CC[C@H]2C3)c1 | 93.75
CNS(=O)(=O)c1ccc(C(=O)N2CCCC2c2cnn(C)c2)o1 (configuration not stated) | -2.298
CC(C)NC(=O)N1CCC2(CC1)Cc1ccccc1CNC2=O | 106.4
CC(C)CCN1C2(CCN(C(=O)C3(C)CC3)C2)c2ccccc2S1(=O)=O (configuration not stated) | 92.1
CN(C)S(=O)(=O)N(Cc1cscn1)c1ccccc1 | 6.938
COc1ccc(CNC(=O)NCCc2nc(C)c(C)s2)cn1 | -8.722

Structure (SMILES) | Percent Effect [%]
COCCCNC(=O)CCn1nc(C)c2ccccc21 | 5.056
CC1CN(C)CCN1C(=O)c1ccn(-c2cccc(F)c2)n1 (configuration not stated) | 102.3
CN(CCO)C(=O)c1coc(CN2CCN(c3ccccc3F)CC2)n1 | 24.23
CC(=O)NCCNC(=O)c1cnc(C(C)(C)C)s1 | 109.1
O=C(Cn1ccc2c(Cl)cccc21)N[C@@H](C(=O)O)c1ccccc1 | 2.253
Cc1occc1C(=O)NCCOc1ccc(C(F)(F)F)cn1 | -9.163
CS(=O)(=O)NC1CCCN(Cc2ccccn2)C1 (configuration not stated) | -8.857
N#Cc1cnc(NC2CCN(C(=O)C3CC3)CC2)c(Cl)c1 | -2.67
Cc1nn(C)cc1CN1CCCC1c1cccc(Nc2nccs2)n1 (configuration not stated) | 88.47
Cc1ccc(OCC(=O)NCC(F)(F)F)nc1 | -4.389
COC[C@@]12CC[C@@H](N3CCOCC3)C[C@H]1CCN(c1ncccc1Cl)C2 | 19.13
O=C(NCC1CC1)N1CCN(Cc2ccc3c(c2)OCCO3)CC1 | 1.258
CCC(NC1Cc2ccccc2C1)c1ccc(S(C)(=O)=O)cc1 (configuration not stated) | 106.7
Cc1cccc(-c2ccc(C(=O)NCC3CCOC3)c(=O)[nH]2)c1 (configuration not stated) | 2.342
Cc1nc(NCCc2ccc(Cl)cc2)cc(C(=O)N2CCCCC2)n1 | 24.03
CO[C@H]1CCN(S(=O)(=O)c2cn(C)cn2)[C@H]1Cc1cnn(C)c1.O=C(O)C(F)(F)F | -3.902
COc1ccc(C)cc1NC(=O)CNc1ccn(CC(N)=O)n1 | -13.27
CCn1nc(C)c2ncnc(N(C)C)c21 | 100.5
Cc1cc(OCC(=O)NS(=O)(=O)c2c(C)noc2C)ccc1Cl | -5.411
CC(O)CN1CCN(C(=O)c2ccc3c(c2)COC3)CC1 (configuration not stated) | -5.873
COC(=O)CCC(=O)N1CCc2[nH]nc(-c3ccc(F)c(F)c3)c2C1 | 3.026
CS(=O)(=O)N1CCC(NC(=O)COc2ccc(Cl)cc2)CC1 | 131.2
O=C1CCCN1CCCN1CCCC1Cn1cccn1 (configuration not stated) | 2.247
CCC(CO)N(Cc1ccccn1)C(=O)c1ccc(=O)[nH]c1 (configuration not stated) | 7.999
O=c1[nH][nH]cc1-c1ccnc(NCCN2CCCCC2)n1 | 112.5
Cc1nc(CCNC(=O)c2cc(C(C)C)nn2C)sc1C | 143.4

Structure (SMILES) | Percent Effect [%]
O=C(N1CCCC(n2cncn2)C1)C1(c2ccc(Cl)cc2)CCC1 (configuration not stated) | 129.1
CSCCc1c(-c2ccccc2)ncn1CC(C)(C)N1CCOCC1 | 0.5421
O=C(CCC1CCCN(C(=O)CCN2CCCCO2)C1)N1CCCC1 (configuration not stated) | 3.672
Clc1cccc(N2CCC(NCc3cc[nH]n3)C2)c1 (configuration not stated) | -6.457
Cc1cc(NC(=O)CN2CCOC(Cn3cccn3)C2)n(C)n1 (configuration not stated) | -0.9893
Cc1occc1C(=O)N1CCCS1(=O)=O | 102.9
O=C(Cn1cc(-c2ccccc2)ncc1=O)Nc1nnc[nH]1 | -2.785
Cc1[nH]ncc1C(C)NCc1ccc(F)cc1 (configuration not stated) | -5.411
O=C(CCn1cc(Cl)cn1)N1CCN(CCOc2ccccc2)CC1 | -6.646
NC1(C(=O)N2CCC(c3cc(-c4ccccc4Cl)n[nH]3)CC2)CCC1 | -26.69
CN(Cc1ccccn1)C(=O)[C@]12COC[C@H]1CN(Cc1cnn(C)c1)C2 | -17.57
CCCc1nnc2sc(C3CCN(CCOC)CC3)nn12 | 91.66
Cc1nc(CCCNC(=O)C2CC(=O)N(C3CCCC3)C2)sc1C (configuration not stated) | -46.61
CCc1nnc(CN2CCCCC2Cn2cncn2)o1 (configuration not stated) | 78.77
CN(CCO)Cc1nnc(C2CCN(C[C@H]3[C@@H]4CNC[C@@H]43)CC2)n1C | -4.687
O=C(CNc1cccc(CC(F)(F)F)c1)NCc1ccco1 | 5.703
CCOCc1ncn2c1CN(C(=O)Nc1cccc(F)c1)CC2 | 101.4
COCCOc1ccc(F)cc1NCc1nc2ccccc2n1C | 110.1
CN(C)C[C@@H]1C[C@@H]2CN(C(=O)Cc3cccs3)CC[C@@H]2N1C | 87.94
CNC(=O)CCc1cc(C)nc(C2CCN(c3cnccn3)CC2)c1 | 163
O=C(CCC1CCCN(S(=O)(=O)C2CC2)C1)Nc1ccc(Cl)cc1 (configuration not stated) | 0.5143
Cc1ccsc1[C@@H]1CCN(C(=O)CCC(=O)c2ccccc2)C[C@H]1O | -8.391
Cc1cc(N[C@@H](CO)c2ccccc2)n2nc(C)c(C)c2n1 | -10.16
COc1c(CNCc2ccccc2CN2CCOCC2)c(C)nn1C | 9.735
CCN(CC)Cc1cn2c(n1)CN(C(=O)Cc1ccsc1)CC2.O=C(O)C(F)(F)F | 83.51
CC(C)(C)c1cnc(CN2CCC[C@H]2CO)o1 | -3.159

Structure (SMILES) | Percent Effect [%]
CN(CCn1nc2ccccn2c1=O)CC(=O)N(C)C1CCCCC1 | 82.2
CN(C)CCN(C)C(=O)NC1CCC(Oc2ccccc2C#N)CC1 (configuration not stated) | -10.57
Cc1nc[nH]c1-c1nccn1CCN1CCCC1=O | 101.5
c1cc(CNCC2Cn3nncc3CO2)ccn1 (configuration not stated) | 7.838
CN1CCC(n2nc(CC3CC3)nc2-c2ccc(F)cc2Cl)CC1 | 106.3
O=C(c1ccc[nH]1)N1CCN(CC2CCOc3ccccc3C2)CC1 (configuration not stated) | -0.508
Cc1nc(-c2cccc(N3CCC(N[C@@H]4CCOC4)CC3)c2)cs1 | 61.49
CC(C)N(C)S(=O)(=O)NCc1cccnc1N(C)C | 34.56
O=c1c2ccccc2nnn1CN(CC1CCOC1)C1CC1 (configuration not stated) | -7.02
Br.Cc1cc(C)nc(NCCC(=O)NCCn2ccnc2C)n1 | 178
Cl.Cl.Cl.c1cncc(CNc2ccc3nc(C4CCNCC4)nn3c2)c1 | -18.54
Cc1ccccc1C(=O)N1C[C@@H]2COC[C@]2(COCc2cccnc2)C1.O=C(O)C(F)(F)F | -1.339
Fc1cccc(CNCC2Cn3nncc3CO2)c1 (configuration not stated) | -13.19
O=C(NCCc1ccc(Cl)s1)NCc1nnc2n1CCC2 | 3.587
Cc1noc([C@@H]2CCO[C@@H]3CCN(C(=O)Cc4ccsc4)C[C@@H]32)n1 | 6.284
OCC1CCCN1c1cc(NCCNc2ccccn2)ncn1 (configuration not stated) | 1.6
O=C(NCc1ccco1)[C@@H]1COC[C@H]2CN(c3ncc(F)cn3)C[C@H]21.O=C(O)C(F)(F)F | 0.4075
CN(C)S(=O)(=O)N1CCC[C@]2(C[C@@H](Oc3ccccn3)CO2)C1.O=C(O)C(F)(F)F | -2.011
CC(C)CN1CC(c2nc(-c3ccsc3)c[nH]2)CC1=O (configuration not stated) | -7.374
Cc1nccn1CCCN1CCC(c2nccn2CC2CCC2)CC1 | 81.99
CC(C)(C)c1cn(C2CCN(C(=O)c3cnccn3)CC2)nn1 | -4.102
O=c1[nH][nH]cc1-c1ccnc(NCCCN2CCOCC2)n1 | 116.9
CCCc1noc(C(C)N2CCN(CCn3ccccc3=O)CC2)n1 (configuration not stated) | -12.82
CN1CC(=O)N(c2cccc(F)c2)CC12CCN(Cc1cncn1C)C2.O=C(O)C(F)(F)F.O=C(O)C(F)(F)F (configuration not stated) | -8.718

Reference: ChEMBL document CHEMBL3988442, “University of Dundee, Small-Polar-MMV Screening Library” (2021)
